A selection: hits, their analogues and other compounds. The true share with any hit is near 3.1%.
14-3-3 Bad inh: disrupts binding of bovine 14-3-3 zeta to phospho-Bad peptide. P63103. actives 0.71% (n = 220,000). TR-FRET 14-3-3zeta/Dy647-pBad peptide displacement, 1 h. inhibition, % at 21.7 µM. AID 781;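 active = inhibition above about 70%, limit read from the data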
Target sequence (P63103 whole entry, looked up): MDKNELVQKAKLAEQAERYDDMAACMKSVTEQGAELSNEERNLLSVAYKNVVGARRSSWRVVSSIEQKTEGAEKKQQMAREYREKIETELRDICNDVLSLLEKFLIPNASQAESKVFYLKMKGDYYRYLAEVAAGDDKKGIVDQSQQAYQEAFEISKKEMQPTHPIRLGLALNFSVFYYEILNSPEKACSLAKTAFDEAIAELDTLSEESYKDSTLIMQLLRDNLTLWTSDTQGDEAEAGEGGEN
Mcl1-Noxa inh: disrupts binding of human Mcl-1 to Noxa peptide; Q07820; TR-FRET Mcl-1/Noxa peptide binding, 2 h; inhibition, % at 21.7 µM; actives 1.5% (n = 220,000); AID 1022;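 active = compounds that cut the protein-peptide binding signal by more than 50% relative to plate controls in a single-dose test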;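 note: His-tagged Mcl-1 with rhodamine Noxa BH3 peptide and terbium anti-His antibody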
Target sequence (Q07820 whole entry, looked up): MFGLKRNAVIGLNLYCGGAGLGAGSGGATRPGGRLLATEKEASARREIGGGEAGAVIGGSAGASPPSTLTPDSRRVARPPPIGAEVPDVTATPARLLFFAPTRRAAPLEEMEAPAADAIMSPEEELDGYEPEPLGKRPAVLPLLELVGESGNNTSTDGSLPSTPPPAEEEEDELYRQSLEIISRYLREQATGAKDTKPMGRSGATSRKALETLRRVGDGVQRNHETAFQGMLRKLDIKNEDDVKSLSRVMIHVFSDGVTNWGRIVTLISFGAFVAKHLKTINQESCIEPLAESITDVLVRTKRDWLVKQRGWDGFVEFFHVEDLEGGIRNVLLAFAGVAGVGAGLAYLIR
p47phox inh: inhibitors of human p47phox binding; P14598; p47phox/p22phox peptide binding, fluorescence polarization, 2 h; inhibition, % at 24.7 µM; actives 0.53% (n = 220,000); AID 1274;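 active = inhibition above about 30%, limit read from the data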
Mcl-1 Bim block: human Bim-Mcl-1 interaction inhibition; actives 0.1% (n = 190,000); Bead-based flow cytometry, Bim peptide-Mcl-1 binding; Q07820; AID 1009; inhibition, % at 10 µM; in the data active = inhibition above about 40%
Mcl1 Bid PPI: Mcl-1/Bid interaction inhibition. Q07820. TR-FRET Mcl-1/Bid-Dy647 peptide binding, 1536-well. AID 1021. inhibition, % at 21.7 µM. actives 0.97% (n = 220,000);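 active = compounds that cut the binding signal by more than half at the single screening dose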;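 note: His-tagged Mcl-1 with europium anti-His antibody binding Bid BH3 peptide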
Hits are given with their value; [ ] = remark or other dose.

For O=C(COC(=O)c1c(F)cccc1F)Nc1ccc2[nH]c(=O)[nH]c2c1 the results were 14-3-3 Bad inh inactive, Mcl1-Noxa inh 72.2, p47phox inh inactive, Mcl-1 Bim block inactive and Mcl1 Bid PPI inactive.
Screening CCNc1nc(NCC)nc(N/N=C/c2ccc(O)c(O)c2)n1 returned 14-3-3 Bad inh inactive, Mcl1-Noxa inh 54, p47phox inh inactive, Mcl-1 Bim block inactive and Mcl1 Bid PPI inactive.
Screening O=C(CN1C(=O)c2cccc3cccc1c23)Nc1ccc(S(=O)(=O)N2CCOCC2)cc1 returned 14-3-3 Bad inh inactive, Mcl1-Noxa inh inactive, p47phox inh inactive, Mcl-1 Bim block inactive and Mcl1 Bid PPI 90.4.
`CCc1nn2cc(C(=O)c3cc(C)ccc3O)cnc2c1-c1ccc(F)cc1` gave 14-3-3 Bad inh inactive, Mcl1-Noxa inh inactive, p47phox inh inactive, Mcl-1 Bim block 42.0 and Mcl1 Bid PPI inactive.
Screening CCN1CCN(CCNC(=O)c2ccc(/C=C3\Sc4ccccc4N(Cc4ccccc4F)C3=O)cc2)CC1 returned 14-3-3 Bad inh inactive, Mcl1-Noxa inh inactive, p47phox inh 85.9, Mcl-1 Bim block inactive and Mcl1 Bid PPI inactive.
For COC(=O)c1sc(S(=O)(=O)Nc2ccc(Br)cc2)c(C(=O)OC)c1C the results were 14-3-3 Bad inh inactive, Mcl1-Noxa inh inactive, p47phox inh inactive, Mcl-1 Bim block inactive and Mcl1 Bid PPI inactive.
Screening C=CCNC(=S)/N=c1/ccccn1CCC returned 14-3-3 Bad inh inactive, Mcl1-Noxa inh inactive, p47phox inh inactive and Mcl1 Bid PPI inactive.
CCc1nnc2n1N=C(c1cccc([N+](=O)[O-])c1)CS2 was read as 14-3-3 Bad inh inactive, Mcl1-Noxa inh inactive, p47phox inh inactive and Mcl1 Bid PPI inactive.
For Cc1[nH]c2ccccc2c1/C=N/Nc1ccc([N+](=O)[O-])cc1S(=O)(=O)Nc1ccc(Cl)cc1 the results were 14-3-3 Bad inh inactive, Mcl1-Noxa inh 51, p47phox inh inactive, Mcl-1 Bim block inactive and Mcl1 Bid PPI inactive.
`C=CCOc1cccc(CNc2cccc(C(=O)O)c2)c1` gave 14-3-3 Bad inh inactive, Mcl1-Noxa inh inactive, p47phox inh inactive and Mcl1 Bid PPI inactive.
COc1ccccc1OCCCCN1CCN(c2ccccc2OC)CC1 was read as 14-3-3 Bad inh 81, Mcl1-Noxa inh inactive, p47phox inh inactive, Mcl-1 Bim block inactive and Mcl1 Bid PPI inactive.
Cc1ccccc1Cn1c(=O)n(CCC(=O)NCc2ccc3c(c2)OCO3)c(=O)c2ccccc21 was read as 14-3-3 Bad inh inactive, Mcl1-Noxa inh inactive, p47phox inh 37, Mcl-1 Bim block inactive and Mcl1 Bid PPI inactive.
Screening Cc1cc(-c2cc(-c3ccc(Cl)cc3)nc(N)c2C#N)co1 returned 14-3-3 Bad inh inactive, Mcl1-Noxa inh 67, p47phox inh inactive, Mcl-1 Bim block inactive and Mcl1 Bid PPI inactive.
COC(=O)c1sccc1NC(=O)c1c(C)c(-c2cccc(Cl)c2)nc2ccccc12 was read as 14-3-3 Bad inh inactive, Mcl1-Noxa inh inactive, p47phox inh inactive, Mcl-1 Bim block inactive and Mcl1 Bid PPI inactive.
COC(=O)C1=C(C(=O)OC)C(c2cc(Cl)ccc2O)c2sc(=O)[nH]c2S1 (stereo not drawn) was read as 14-3-3 Bad inh inactive, Mcl1-Noxa inh 78.7, p47phox inh inactive, Mcl-1 Bim block inactive and Mcl1 Bid PPI inactive.
Screening O=C(COc1ccccc1[N+](=O)[O-])N/N=C/c1ccc(O)c([N+](=O)[O-])c1 returned 14-3-3 Bad inh inactive, Mcl1-Noxa inh inactive, p47phox inh inactive, Mcl-1 Bim block inactive and Mcl1 Bid PPI inactive.
`CCCCC(=O)N(Cc1nc2sc(C)c(C)c2c(=O)[nH]1)C1CCCC1` gave 14-3-3 Bad inh inactive, Mcl1-Noxa inh inactive, p47phox inh inactive, Mcl-1 Bim block inactive and Mcl1 Bid PPI inactive.
Screening O=C(C1CCCCC1)N1CCN=C1SCc1cccc([N+](=O)[O-])c1 returned 14-3-3 Bad inh inactive, Mcl1-Noxa inh inactive, Mcl-1 Bim block inactive and Mcl1 Bid PPI inactive.
Screening CC1CCCCN1C(=O)CCS(=O)(=O)c1cccc2nonc12 (stereo not drawn) returned 14-3-3 Bad inh inactive, Mcl1-Noxa inh inactive, p47phox inh inactive, Mcl-1 Bim block inactive and Mcl1 Bid PPI inactive.
COC(=O)c1sc(-c2ccc(C(C)(C)C)cc2)cc1NC(=O)CCC(=O)O was read as 14-3-3 Bad inh inactive, Mcl1-Noxa inh inactive, p47phox inh 33.0 and Mcl1 Bid PPI inactive.
`CCNc1nc(NCC)nc(N/N=C/c2ccc(N(C)C)cc2)n1` gave 14-3-3 Bad inh inactive, Mcl1-Noxa inh inactive, p47phox inh inactive, Mcl-1 Bim block inactive and Mcl1 Bid PPI inactive.
CCCCNC(=O)Cn1c2c(c(-c3ccccc3Cl)cc1=O)CCC2 was read as 14-3-3 Bad inh inactive, Mcl1-Noxa inh inactive, p47phox inh 81, Mcl-1 Bim block inactive and Mcl1 Bid PPI inactive.
Screening Cc1cccc(/C=N\NC(=O)c2sccc2-n2cccc2)c1 returned 14-3-3 Bad inh inactive, Mcl1-Noxa inh inactive, p47phox inh inactive, Mcl-1 Bim block inactive and Mcl1 Bid PPI inactive.
`C=CCNCCCOc1ccc(C(C)(C)c2ccccc2)cc1` gave 14-3-3 Bad inh inactive, Mcl1-Noxa inh inactive, p47phox inh inactive, Mcl-1 Bim block inactive and Mcl1 Bid PPI 52.
For CCN1C(=O)/C(=C/C=C2\C=CN(CC)c3ccccc32)SC1=S the results were 14-3-3 Bad inh inactive, Mcl1-Noxa inh 64, p47phox inh inactive, Mcl-1 Bim block inactive and Mcl1 Bid PPI inactive.
Screening CC(C)Cc1nnc(NC(=O)Cc2cccs2)s1 returned 14-3-3 Bad inh inactive, Mcl1-Noxa inh 55.7, p47phox inh inactive, Mcl-1 Bim block inactive and Mcl1 Bid PPI inactive.
Cc1cccn2cc(COc3cccc([N+](=O)[O-])c3)nc12 was read as 14-3-3 Bad inh inactive, Mcl1-Noxa inh inactive, p47phox inh inactive, Mcl-1 Bim block inactive and Mcl1 Bid PPI inactive.
Screening O=C(Nc1nc2ccc(Cl)cc2s1)C1CCCO1 (stereo not drawn) returned 14-3-3 Bad inh inactive, Mcl1-Noxa inh inactive, p47phox inh inactive, Mcl-1 Bim block inactive and Mcl1 Bid PPI inactive.
`O=C(COc1ccccc1C(=O)N/N=C\c1ccc(O)c(O)c1)N/N=C/c1ccc(O)c(O)c1` gave 14-3-3 Bad inh inactive, Mcl1-Noxa inh 100, p47phox inh inactive, Mcl-1 Bim block inactive and Mcl1 Bid PPI inactive.
Cc1ccc(C(=O)NCC(=O)OC(C)C(=O)NCCC2=CCCCC2)cc1C (stereo not drawn) was read as 14-3-3 Bad inh inactive, Mcl1-Noxa inh inactive, p47phox inh inactive, Mcl-1 Bim block inactive and Mcl1 Bid PPI inactive.
For COc1cccc(/C=C2\N=C(SC)SC2=O)c1OC the results were 14-3-3 Bad inh inactive, Mcl1-Noxa inh inactive, p47phox inh inactive, Mcl-1 Bim block inactive and Mcl1 Bid PPI inactive.
CCN1/C(=C\C=C2\C(=O)N(c3ccccc3)C(=S)N2C)Sc2ccccc21 was read as 14-3-3 Bad inh 95, Mcl1-Noxa inh 60, p47phox inh inactive, Mcl-1 Bim block inactive and Mcl1 Bid PPI 78.
`Fc1ccc(CNn2cnnc2SCc2ccc(F)cc2)cc1` gave 14-3-3 Bad inh inactive, Mcl1-Noxa inh inactive, p47phox inh inactive, Mcl-1 Bim block inactive and Mcl1 Bid PPI inactive.
For Cc1cc(C2N=C(N)Nc3nc4ccccc4n32)c(C)n1-c1ccccc1Cl (stereo not drawn) the results were 14-3-3 Bad inh inactive, Mcl1-Noxa inh inactive, p47phox inh 41.0, Mcl-1 Bim block inactive and Mcl1 Bid PPI inactive.

Source: PubChem
